Laboratory results from PubChem BioAssay.
A number with no mark means an inactive call. The source made the active and inactive calls.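 The calls were made as follows, unless noted: active = at least 20% inhibition of 6-phosphogluconate dehydrogenase activity; inactive = the rest.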 Peptide text beside a SMILES is read from it.

Test system: not listed separately
Assay: NPC library primary testing for decreased DLD-1 cell viability via CellTiter-Glo (AID 1117346;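 active = compounds that lower survival of DLD-1 colon cancer cells in the luminescence readout, no cutoff given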)
Details: DLD-1 viability, CellTiter-Glo luminescence; at 20 µM (top of the series)

SMILES | viability decrease (inhibition)
CN(C)CCc1c[nH]c2ccc(CS(=O)(=O)N3CCCC3)cc12 | -7.1%
COc1cc([C@H]2Oc3cc([C@H]4Oc5cc(O)cc(O)c5C(=O)[C@@H]4O)ccc3O[C@@H]2CO)ccc1O | -3.4%
C/C=C(/C(=C/C)c1ccc(O)cc1)c1ccc(O)cc1 | 102% (active)
O=C(O)c1cn(-c2ccc(F)cc2)c2cc(N3CCNCC3)c(F)cc2c1=O | -10.5%
CN1C(C(=O)Nc2ccccn2)=C(O)c2sccc2S1(=O)=O | -0.2%
COC(=O)Nc1nc2ccc(S(=O)c3ccccc3)cc2[nH]1 (stereo not drawn) | 88% (active)
NCC1CCC(C(=O)O)CC1 (stereo not drawn) | -6%
NC(CO)C(=O)NNCc1ccc(O)c(O)c1O (stereo not drawn) | 103% (active)
Nc1nc(=S)c2[nH]cnc2[nH]1 | 52.9% (active)
O=c1c(-c2ccc(O)cc2)coc2cc(O)cc(O)c12 | 8.45%
CC1(C)NC(=O)N(c2ccc([N+](=O)[O-])c(C(F)(F)F)c2)C1=O | -16.7%
C1CCC(C(CC2CCCCN2)C2CCCCC2)CC1 (stereo not drawn) | 103% (active)
N[C@@H](Cc1ccc(O)c(O)c1)C(=O)O | 47.5%
Cc1oncc1C(=O)Nc1ccc(C(F)(F)F)cc1 | 22%
NS(=O)(=O)c1cc2c(cc1Cl)NC(C(Cl)Cl)NS2(=O)=O (stereo not drawn) | 6.3%
CCCOc1ccc2nc(NC(=O)OC)[nH]c2c1 | 38.1%
Cc1cc(C2CCCCC2)n(O)c(=O)c1 | 90.8% (active)
COC(=O)[C@H](Cc1ccccc1)NC(=O)[C@@H](N)CC(=O)O (H-Asp-Phe-OMe) | 9.55%
CC1=CC(=O)c2ccccc2C1=O | 103% (active)
CCOC(=O)C1=C[C@]2(CC)CCCN3CCc4c(n1c1ccccc41)[C@@H]32 | 2.25%

Target: 6-phosphogluconate dehydrogenase, decarboxylating (Homo sapiens) (UniProt P52209)
Sequence (P52209 whole entry, looked up): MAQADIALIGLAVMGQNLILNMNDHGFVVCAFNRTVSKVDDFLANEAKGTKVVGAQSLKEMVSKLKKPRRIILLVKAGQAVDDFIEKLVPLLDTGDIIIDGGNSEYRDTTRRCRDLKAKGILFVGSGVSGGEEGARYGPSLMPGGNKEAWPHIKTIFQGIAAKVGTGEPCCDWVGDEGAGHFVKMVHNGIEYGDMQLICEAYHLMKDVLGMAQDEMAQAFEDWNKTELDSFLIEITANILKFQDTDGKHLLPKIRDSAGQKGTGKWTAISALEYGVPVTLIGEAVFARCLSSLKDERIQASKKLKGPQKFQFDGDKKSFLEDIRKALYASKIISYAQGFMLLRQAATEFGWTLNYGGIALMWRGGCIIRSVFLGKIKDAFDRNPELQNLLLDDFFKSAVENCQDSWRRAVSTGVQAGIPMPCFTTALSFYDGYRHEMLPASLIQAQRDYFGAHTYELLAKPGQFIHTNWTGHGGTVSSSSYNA
Assay: inhibition of human phosphogluconate dehydrogenase – biochemical, recombinant enzyme, NADPH absorbance, primary screen (AID 1159550)
Details: recombinant 6PGD, NADPH absorbance 341 nm; at 10 µM; stronger effect = higher value

SMILES | inhibition
O=C(Nc1ccc([N+](=O)[O-])cc1Cl)c1cc(Cl)ccc1O | 9.61%
CNC[C@H](O)c1cccc(O)c1 | 10.8%
O=NN(CCCl)C(=O)NCCCl | 0.0871%
COc1ccnc(CS(=O)c2nc3ccc(OC(F)F)cc3[nH]2)c1OC (stereo not drawn) | 11.1%
COc1ccc2cc3[n+](cc2c1OC)CCc1cc2c(cc1-3)OCO2 | 10.3%
CN(Cc1cc(Br)cc(Br)c1N)C1CCCCC1 | 16%
O=C(NC(Cc1cc(=O)[nH]c2ccccc12)C(=O)O)c1ccc(Cl)cc1 (stereo not drawn) | 4.66%
NC(=O)NO | -7.1%
Cc1ccc(S(=O)(=O)NC(=O)NN2CC3CCCC3C2)cc1 (stereo not drawn) | 2.59%
OC[C@H]1O[C@@H](O[C@@H]2[C@@H](CO)O[C@](O)(CO)[C@H]2O)[C@H](O)[C@@H](O)[C@H]1O | 0.0837%
NNc1nncc2ccccc12 | 15.4%
CCOC(=O)C(C)(C)Oc1ccc(Cl)cc1 | -1.28%
CC(=O)Oc1ccccc1C(=O)O | 15.9%
NC(=O)c1ncn([C@@H]2O[C@H](CO)[C@@H](O)[C@H]2O)n1 | 16.1%
CN(C)c1ccc(C(=C2C=CC(=[N+](C)C)C=C2)c2ccc(N(C)C)cc2)cc1 | 5.37%
Cn1cnc2c1c(=O)[nH]c(=O)n2C | -1.33%
COc1ccc(CCN(C)CCCC(C#N)(c2ccc(OC)c(OC)c2)C(C)C)cc1OC (stereo not drawn) | 10.8%
O=c1oc2c(O)c(O)cc3c(=O)oc4c(O)c(O)cc1c4c23 | -6.65%
CN(C)CCc1c[nH]c2ccc(CS(=O)(=O)N3CCCC3)cc12 | -1.67%

SMILES | inhibition
COc1cc([C@H]2Oc3cc([C@H]4Oc5cc(O)cc(O)c5C(=O)[C@@H]4O)ccc3O[C@@H]2CO)ccc1O | 9.07%
C/C=C(/C(=C/C)c1ccc(O)cc1)c1ccc(O)cc1 | 15.9%
O=C(O)c1cn(-c2ccc(F)cc2)c2cc(N3CCNCC3)c(F)cc2c1=O | 0.148%
CN1C(C(=O)Nc2ccccn2)=C(O)c2sccc2S1(=O)=O | -2.82%
COC(=O)Nc1nc2ccc(S(=O)c3ccccc3)cc2[nH]1 (stereo not drawn) | 17.4%
NCC1CCC(C(=O)O)CC1 (stereo not drawn) | 7.43%
NC(CO)C(=O)NNCc1ccc(O)c(O)c1O (stereo not drawn) | -10.3%
Nc1nc(=S)c2[nH]cnc2[nH]1 | 4.15%
O=c1c(-c2ccc(O)cc2)coc2cc(O)cc(O)c12 | 3.56%
CC1(C)NC(=O)N(c2ccc([N+](=O)[O-])c(C(F)(F)F)c2)C1=O | 9.97%
C1CCC(C(CC2CCCCN2)C2CCCCC2)CC1 (stereo not drawn) | 12.3%
N[C@@H](Cc1ccc(O)c(O)c1)C(=O)O | 2.07%
Cc1oncc1C(=O)Nc1ccc(C(F)(F)F)cc1 | -7%
NS(=O)(=O)c1cc2c(cc1Cl)NC(C(Cl)Cl)NS2(=O)=O (stereo not drawn) | 17.4%
CCCOc1ccc2nc(NC(=O)OC)[nH]c2c1 | 2.75%
Cc1cc(C2CCCCC2)n(O)c(=O)c1 | 1.68%
COC(=O)[C@H](Cc1ccccc1)NC(=O)[C@@H](N)CC(=O)O (H-Asp-Phe-OMe) | 10.8%
CC1=CC(=O)c2ccccc2C1=O | 12.5%
CCOC(=O)C1=C[C@]2(CC)CCCN3CCc4c(n1c1ccccc41)[C@@H]32 | 13.5%
